SW480 rerep: A quantitative high throughput screen for small molecules that induce DNA re-replication in SW480 colon adenocarcinoma cells. actives 1.8% (n = 340,000). AID 624297, 2012. Potency, µM (titrated, usually from 46.1 µM), inactives show top-dose re-replication activation, most hits filed as activators. SW480 DNA re-replication, Hoechst DNA content imaging, 48 h; also: % of control where 0% means no effect; nearly all actives have a fitted effect of over 55% in size
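Image-based DNA-content assay: after two days of treatment, nuclei were labelled with the DNA dye Hoechst and imaged, and hits were compounds raising the count of nuclei showing high fluorescence intensity.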
KB-V1 MDR tox: qHTS assay for MDR1-selective chemotherapeutics: Primary screen using the drug-selected MDR subline cells KB-V1. KB-V1 MDR cells viability, CellTiter-Glo, 72 h. Potency, µM (doses to about 46.1 µM), hits mostly cytotoxic. actives 3.4% (n = 400,000); also: % is scaled to controls: 0 for no effect and ±100 for the full control effect; nearly all actives have a fitted effect of over 60% in size
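KB-V1 MDR subline cells in DMEM (phenol-red free, 10% FBS) exposed to compounds in qHTS concentration series for 72 h at 37 degrees C. Viability read by CellTiter-Glo luminescence; concentration-effect curves fitted after normalization and correction.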
RORgamma inh: qHTS for inhibitors of ROR gamma transcriptional activity; Drosophila S2 Gal4-RORgamma UAS-luciferase reporter, 20 h; actives 5.4% (n = 310,000); AID 2551, 2010; Potency, µM (series often up to 53.6 µM), inactives show at the highest dose activity change, negative = inhibition, hits mostly inhibitors; also: % is scaled to controls: 0 for no effect and ±100 for the full control effect; nearly all actives have a fitted effect of over 60% in size
Target sequence (P51450 whole entry, looked up, the tested form may be a part): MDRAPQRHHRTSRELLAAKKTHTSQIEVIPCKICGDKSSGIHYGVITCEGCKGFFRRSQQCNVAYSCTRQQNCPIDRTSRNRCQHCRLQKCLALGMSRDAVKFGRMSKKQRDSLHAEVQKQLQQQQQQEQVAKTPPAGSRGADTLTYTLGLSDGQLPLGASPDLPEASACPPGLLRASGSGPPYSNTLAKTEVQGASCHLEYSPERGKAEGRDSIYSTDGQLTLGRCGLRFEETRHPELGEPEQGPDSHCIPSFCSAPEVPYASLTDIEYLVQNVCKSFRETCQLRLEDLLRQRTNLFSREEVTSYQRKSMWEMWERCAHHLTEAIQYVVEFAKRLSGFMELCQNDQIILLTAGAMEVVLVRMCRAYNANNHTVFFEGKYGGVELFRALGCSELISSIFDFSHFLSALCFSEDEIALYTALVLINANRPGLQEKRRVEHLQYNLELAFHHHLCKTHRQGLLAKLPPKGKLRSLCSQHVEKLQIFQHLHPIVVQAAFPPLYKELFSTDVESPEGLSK
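Luciferase reporter read in Schneider cells carrying Gal4-RORγ (mouse) and UAS-Photinus luciferase; cells given compound 1 h before 700 uM copper sulfate induction, then incubated 20 h at ambient temperature.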
KB-3-1 cytotox: qHTS assay for MDR1-selective chemotherapeutics: Primary screen using the parental adenocarcinoma cell KB-3-1 | KB-3-1 viability, CellTiter-Glo ATP luminescence, 72 h | actives 1.4% (n = 400,000) | Potency, µM (highest dose often 46.1 µM), usual class: cytotoxic; also: % is scaled to controls: 0 for no effect and ±100 for the full control effect; nearly all actives have a fitted effect of over 60% in size
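KB-3-1 cells, DMEM (no phenol red) + 10% FBS; compound by pin transfer, 72 h, 37 °C. Readout: CellTiter-Glo luminescence after 10 min. Data normalized, curve-fitted.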
MCF10A rereplic: A quantitative high throughput screen for small molecules that induce DNA re-replication in MCF 10a normal breast cells; actives 2.9% (n = 350,000); MCF 10A DNA re-replication, Hoechst nuclear intensity, 48 h; Potency, µM (highest dose often 46.1 µM), for inactives: at the highest dose activity, positive = re-replication, hits mostly activators; also: % of control where 0% means no effect; nearly all actives have a fitted effect of over 50% in size
VP16 counter: VP16 counterscreen qHTS for inhibitors of ROR gamma transcriptional activity. Drosophila S2 Gal4-VP16 UAS-luciferase, luminescence, 20 h. Potency, µM (highest dose often 53.6 µM), without a hit: top-dose activity, negative = inhibition, hits mostly inhibitors. actives 3.5% (n = 310,000);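 also: Gal4-VP16 expression switched on by copper sulfate through the metallothionein promoter; % is scaled to controls: 0 for no effect and ±100 for the full control effect; nearly all actives have a fitted effect of over 50% in size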
The depositor's hits bear a star; i = inactive; ? = inconclusive; · = not tested or not shown. Rows were chosen to be rich in hits. Some 10% of all compounds tested hit in one or more screens of this group. Calls follow the shape of the dose curve; as a rule, active = well fitted curve in the direction sought with a large enough effect; inconclusive = small, poorly fitted or top-dose-only effect, or another doubt; inactive = no such curve, though single readings can be large; an effect the other way counts as inactive or inconclusive. Potency is read from the fitted curve at half-maximal effect.

SMILES	SW480 rerep	KB-V1 MDR tox	RORgamma inh	KB-3-1 cytotox	MCF10A rereplic	VP16 counter
COCCNC(=S)NC(=O)CC12CC3CC(CC(C3)C1)C2	23%	16µM*	2.5µM*	i	-37%	?
O=C(CCCCn1c(=O)c2ccccc2n(CC(=O)Nc2ccccc2)c1=O)NCc1ccccc1Cl	·	?	·	i	·	·
COc1ccccc1NC(=O)Cn1c(=O)n(-c2cccc(Cl)c2)c(=O)c2c1c1cc(C)ccc1n2C	·	i	·	i	·	·
COC(=O)c1sc(NC(=O)C2c3ccccc3Oc3ccccc32)c(C(=O)OC)c1C	·	12µM*	96%	i	11%	?
CCN(C(=O)CSc1nc2nc(C)cc(C)n2n1)c1ccccc1	1%	?	7%	i	1%	3%
c1ccc2c(N3CCCCC3)nc(N3CCCC3)nc2c1	2%	16µM*	-19%	i	6%	7%
CSc1ccccc1NC(=O)CN(C)C(=O)Cc1c[nH]c2ccccc12	1%	i	·	i	2%	·
Cc1ccc(/C=C2\CCC(C3CCCC3)C2=O)cc1 (stereo not given)	-5%	i	-27%	i	-1%	?
Cc1nc(SCC(=O)NC(C)c2ccccc2)c2oc3ccccc3c2n1 (stereo not given)	1%	5.2µM*	-18%	i	?	1%
Cc1cc(C)cc(C(O)c2ncc(-c3ccccc3)[nH]2)c1 (stereo not given)	·	i	·	i	·	·
O=C(O)CCC/C=C\C/C=C\C=C\[C@@H](O)C/C=C\CCCCCO	·	·	-1%	·	·	3%
Cc1cccc(N2C(=S)N=C(Nc3c(C)cccc3C)C23CCOC(C)(C)C3)c1 (stereo not given)	4%	i	7%	i	4%	-7%
COc1ccc(-n2c(=O)c(-c3cccs3)nc3cnc(N4CCNCC4)nc32)cc1	·	·	?	·	·	10µM*
COc1ccc(N(CC(=O)NCc2cccs2)S(=O)(=O)c2ccc(C(C)=O)cc2)cc1	·	i	·	i	·	·
CC(=O)c1c(C)n([O-])c2cc(F)c(F)cc2[n+]1=O	?	?	?	16µM*	?	-12%
NS(=O)(=O)c1ccc(N2N=C(c3ccccc3)CC2c2ccccc2)cc1 (stereo not given)	13µM*	?	4%	?	8.2µM*	?
CC(=O)N1CCN(c2nc(-c3ccco3)c3c(c2C#N)CC(C)(C)SC3)CC1	12%	i	-33%	i	?	8%
CCc1ccc(CCC(=O)Nc2sc3c(c2C#N)CCCC3)o1	3.3µM*	?	9%	?	4.6µM*	1%
C(=N\Nc1nc(Nc2ccccc2)nc(N2CCOCC2)n1)/c1c[nH]c2ccccc12	0.82µM*	23µM*	-29%	?	16µM*	-8%
CC(C)c1ccc(C(O)P(=O)(OC2CCCCC2)OC2CCCCC2)cc1 (stereo not given)	?	?	1%	?	21µM*	?
Cn1c(C2CCCCC2)nc2cc(N)ccc21	-6%	i	5%	i	-9%	-3%
C#CCOc1ccc(/C=C2\SC(=S)N(Cc3cccnc3)C2=O)cc1	15µM*	?	-34%	21µM*	21µM*	-10%
O=C(Cn1c2c(sc1=O)C1c3ccccc3OCC1CS2)Nc1ccc(Cl)c(Cl)c1 (stereo not given)	4%	i	?	16µM*	28%	?
CCc1cccc(C)c1NC(=O)Cn1cc2c(n1)CCCCC2	·	i	·	i	·	·
O=C(COc1ccccc1C(=O)Nc1ccccc1)Nc1ccccc1-c1ccccc1	·	i	·	?	·	·

Compound activity: PubChem BioAssay, National Center for Advancing Translational Sciences (NCATS)
